Pf growth 48h: Primary qHTS for delayed death inhibitors of the malarial parasite plastid, 48 hour incubation; Potency, µM (top dose mostly 28.7 µM), for inactives: top-dose activity change, negative = inhibition, most hits filed as inhibitors; AID 504832, 2011; P. falciparum luciferase growth in erythrocytes, 48 h; 310,000 tested, 5.9% active; note: potency is the fitted concentration of half-maximal effect
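A one-generation exposure of luciferase-tagged malaria parasites in RPMI 1640/Albumax erythrocyte culture, 37 C and 5% CO2. Inhibition is inferred from decreased luminescence after adding detection reagent.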
HCMV antiviral: qHTS Assay for inhibitors of the human cytomegalovirus (HCMV). HFF cells, HCMV-luciferase reporter, 72 h; hits give low values. activity change, negative = inhibition, % at 57.5 µM. 410,000 tested, 4.5% active. AID 1259415, 2018; in the data active = activity change below about -60%; inconclusive = no clear call, values can overlap the other calls; inactive = above about -39%
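Compounds were evaluated in HFFs infected with an HCMV luciferase reporter virus (MOI 1 PFU/cell). Luciferase in lysates collected 72 h post infection served as the replication measure.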
Marburg entry inh: qHTS for inhibitors of binding or entry into cells for Marburg Virus; Marburg virus pseudotyped entry inhibition, cell reporter; Potency, µM (titrated, usually from 37.8 µM), for inactives: top-dose activity change, negative = inhibition, most hits filed as inhibitors; 300,000 tested, 1.8% active; AID 540276, 2011; calls by dose curve; tested in HEK293 cells; note: potency is the fitted concentration of half-maximal effect
HCV inhibitor: qHTS Assay for Inhibitors of Hepatitis C Virus (HCV). Huh7.5.1 HCVcc-Cre infection, luciferase reporter, 44 h. Potency, µM (titrated, usually from 41.8 µM), without a hit: top-dose activity change, negative = inhibition, usual class: inhibitors. 340,000 tested, 3.4% active. AID 651820, 2012; note: potency is the fitted concentration of half-maximal effect
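After 44 h co-culture of compound, cells and HCVcc-Cre (~0.5 moi), substrate is added for 15 min at room temperature and luciferase measured over 15 sec. Cells were seeded at 1,000/well and pre-cultured 4 h.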
Pf growth 96h: Primary qHTS for delayed death inhibitors of the malarial parasite plastid, 96 hour incubation; P. falciparum luciferase reporter growth, 96 h; 320,000 tested, 6.9% active; Potency, µM (top dose mostly 28.7 µM), for the others: top-dose activity change, negative = inhibition, hits mostly inhibitors; note: potency is the fitted concentration of half-maximal effect
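Compounds incubated with erythrocytes infected by luciferase-expressing P. falciparum (2% hematocrit, 0.05% parasitemia final) for 96 hours, 37 C in 5% CO2. Growth inhibition scored as decreased luciferase luminescence.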
Lassa entry inh: qHTS for Inhibitors of binding or entry into cells for Lassa Virus | Lassa virus pseudotype entry inhibition, cell reporter | Potency, µM (doses to about 37.9 µM), for the others: at the top dose activity change, negative = inhibition, usual class: inhibitors | 300,000 tested, 1.2% active | AID 540256, 2011; calls by dose curve; tested in HEK293 cells; note: potency is the fitted concentration of half-maximal effect; nearly all actives have a fitted effect of over 50% in size
Active calls of the source: *; u = inconclusive; x = not tested or not shown; [ ] = dose if it differs, or a comment. Only some compounds are listed: those with a hit (about 14% of all), similar ones and a draw of the others. Unless noted, calls come from the whole dose curve; as a rule, active = well fitted inhibition curve with a large enough effect; inconclusive = small, poorly fitted or top-dose-only effect, or another doubt; inactive = no such curve, though single readings can be large or run the other way. % is set by controls: 0 for no effect and ±100 for the full control effect.

SMILES	Pf growth 48h	HCMV antiviral	Marburg entry inh	HCV inhibitor	Pf growth 96h	Lassa entry inh
CSC1=C(C#N)C2(CCCCC2)C(C(=O)Nc2ccccc2)=C(C)N1	x	-20.4	x	-19.2%	x	x
Cc1cc2[nH]c(=O)c(=O)[nH]c2cc1S(=O)(=O)N1CCN(c2ccccc2F)CC1	u	1.0	x	5.7%	u	29.2%[46.1 µM]
Cc1ccc(NC(=O)CSc2nc(N)c3c4c(sc3n2)CSC(C)(C)C4)cc1	-8.9%	32.7	u	11.2µM*	u	20.6µM*
O=C(NCc1ccccc1)NC(=O)c1ccncc1	12.6%	14.5	9.3%	-1.1%	u	u
O=c1c(Cl)c(Cl)cnn1-c1ccccc1	-18.1%	-100.0*	25.9µM*	3.98µM*	u	u
CC1CCc2c(sc(NC(=O)c3ccccc3)c2C(=O)Nc2ccccc2)C1 (stereo not drawn)	x	5.2	x	x	x	-3.1%[46.1 µM]
C[C@H](CO)N1C[C@H](C)[C@@H](CN(C)C)Oc2c(NC(=O)Cc3ccccc3)cccc2C1=O	x	-27.4	x	0.562µM*	x	x
Cc1ccc(OCC(COCc2ccccc2)NC(C)C)cc1 (stereo not drawn)	x	63.3	u	-2.1%	x	-23.4%
O=C(N/N=C/c1ccncc1)c1ccccc1	21.6%	u	5.6%	3.2%	52.4%	22.0%
Cc1cccc(CN2C(=O)N/C(=C/c3ccc(C)s3)C2=O)c1	x	2.4	u	u	3.29µM*	3.16µM*
COc1ccc(-c2nc3scc(CCNS(=O)(=O)c4c(C)noc4C)n3n2)cc1OC	x	38.4	x	x	x	-3.2%[46.1 µM]
COc1ccc2oc3cc(C)[n+]([O-])c(-c4ccc(Br)cc4)c3c2c1	-5.7%	-84.3*	-27.6%	u	u	u
COC(=O)Nc1nc2ccc(Oc3ccc(NC(=O)Nc4cccc(Br)c4)cc3)cc2[nH]1	x	x	x	x	x	17.7µM*
O=C(COc1cccc(Cl)c1)Nc1cc(S(=O)(=O)N2CCOCC2)ccc1N1CCOCC1	0.0%	-29.0	x	-10.4%	u	x
Cc1nc(Nc2ccccc2)sc1C(=O)c1ccccc1	26.2%	49.8	8.9%[46.1 µM]	-11.1%	u	u
FCCCOc1ccc(-c2ccnc(-c3ccccc3)n2)cc1	25.0%	12.7	-15.4%	u	0.0%	12.1%
CCOc1cc(/C=N/NC(=O)c2cccc([N+](=O)[O-])c2)ccc1OS(=O)(=O)c1ccccc1	11.7µM*	-8.9	u	8.91µM*	u	u
O=C(Nc1nc(-c2cc3ccccc3o2)cs1)c1ccc(S(=O)(=O)N2CCCC2)cc1	-28.5%	-83.6*	u	u	13.1µM*	u
Nc1[nH]c(C(=O)c2ccc(Br)cc2)c(-c2ccc(Cl)cc2[N+](=O)[O-])c1C(=O)NCCc1c[nH]c2ccccc12	x	9.1	x	x	x	x
CCCc1ccc(OCC(=O)Nc2sc3c(c2C(=O)OCC)CCC(C(C)(C)C)C3)cc1 (stereo not drawn)	x	11.1	x	x	x	0.9%[46.1 µM]
COc1ccc2cc(C(C)C(=O)N3CCC(C)CC3)ccc2c1 (stereo not drawn)	u	-9.0	u	-23.0%	u	u
CCCCSc1nnc(-c2ccc(NC(=O)CCc3ccccc3)cc2)n1C	u	3.1	-3.5%	-17.8%	11.7µM*	-14.8%
COc1ccc(-c2csc3ncnc(N4CCN(c5ccccc5O)CC4)c23)cc1	19.2%	x	u	u	-15.5%	u
Cc1cc(C)n2nc(C(=O)OCC(=O)c3ccc(F)cc3)nc2n1	-13.6%	-5.3	20.1%	4.0%	-3.4%	1.8%
Cc1cc(C)c(N(C(=O)Cn2nnc3ccccc32)C(C(=O)NC(C)(C)C)c2ccsc2)c(C)c1 (stereo not drawn)	u	-34.2	-15.8%	-7.1%	u	-9.5%
SMILES	Pf growth 48h	HCMV antiviral	Marburg entry inh	HCV inhibitor	Pf growth 96h	Lassa entry inh
Cc1nc(N2CCN(C(=O)COc3ccccc3)CC2)c2c(C)c(C)sc2n1	-9.5%	-22.8	u	12.6µM*	66.0%	u
CC(C)n1c(O)c(N=NC(=O)Cc2csc(N3CCOCC3)n2)c2ccccc21	13.1µM*	-1.3	u	-23.3%	u	-4.8%[46.1 µM]
O=C(Nc1ccc(Cl)c(Cl)c1)N1CCC(c2ccccc2)C1 (stereo not drawn)	x	71.3	x	x	x	u
CCOC(=O)c1cnc2c(C)cc(C)cc2c1NCCc1ccc(OC)c(OC)c1	x	9.1	7.9%[46.1 µM]	x	x	15.9%[46.1 µM]
CCC(Oc1ccccc1)C(=O)Nc1cc(Cl)ccc1-n1cncn1 (stereo not drawn)	4.15µM*	-23.2	-20.9%	-16.9%	11.7µM*	-7.2%[46.1 µM]
NS(=O)(=O)c1ccc(Nc2ccc([N+](=O)[O-])c3nonc23)cc1	u	-30.4	x	9.9%	9.28µM*	x
COc1cccc(NC(=O)CN(C)C(=O)c2ccc(-c3ccccc3Cl)o2)c1	0.294µM*	9.3	2.6%	u	u	-29.5%
Nc1ncc([N+](=O)[O-])cc1S(=O)(=O)c1ccccc1	x	-25.9	x	11.9%	x	x
Cn1c(=O)oc2cc(S(=O)(=O)CCC(=O)N3CCN(c4ccccc4)CC3)ccc21	u	28.9	-2.6%[46.1 µM]	18.3%	9.28µM*	2.7%[46.1 µM]
Cc1ccc(S(=O)(=O)N2CCCC(C(=O)N(Cc3cccs3)C3CC3)C2)cc1 (stereo not drawn)	5.22µM*	-38.8	5.4%	15.8µM*	13.1µM*	u
CCCN1C(=O)c2cc(C(=O)Nc3ccccc3CC)ccc2C1O (stereo not drawn)	x	-0.9	x	-12.1%	10.4µM*	x
COc1ccccc1CCC(=O)Nc1ccc2c(c1)CN(Cc1ccc(CO)o1)CC2	13.1µM*	42.5	4.2%	-29.7%	u	-10.8%
COc1ccccc1-c1noc2nc(Nc3cccc(Cl)c3)ccc12	x	18.1	x	x	x	x
CCC(C(=O)NC1CCCC1)n1c(-c2ccncc2)nc2ccccc21 (stereo not drawn)	x	-6.0	x	x	x	x
COC(=O)c1c(NC(=O)C(C)(C)C)sc2c1C(C(=O)OC)CC2 (stereo not drawn)	u	4.9	-5.1%[46.1 µM]	u	u	4.0%
COC1=CC(=O)C(O)=C(CCCCCCC/C=C/CCCCCCCC2=C(O)C(=O)C=C(OC)C2=O)C1=O	x	x	x	10.2%	x	x
c1ccc(-c2[nH]c(-c3ccccc3)[n+](CC3CO3)c2-c2ccccc2)cc1 (stereo not drawn)	u	u	u	u	10.4µM*	u
Cc1nc(NC(=O)c2ccc([N+](=O)[O-])cc2Cl)sc1C(=O)N(C)C	5.6%	0.9	-31.2%	1.1%	-26.5%	-2.0%
COc1ccc(-c2[nH]ncc2CN2CCSCC2)c(OC)c1	-0.9%	-18.9	-2.0%[46.1 µM]	-4.7%	11.7µM*	12.8%[46.1 µM]
Cc1[nH][nH]c(=O)c1C(c1c(C)[nH][nH]c1=O)c1cn(C)c2ccccc12	10.4µM*	-14.4	-16.0%[46.1 µM]	4.0%	15.1%	-8.4%

From PubChem
